As a reminder, the AC50 is the concentration at which the activity in the assay is half-maximal.

Molecules are shown by their SMILES. Records with an inconclusive call do not appear. Activity calls are given as the source filed them. Rule for the calls, unless noted: active = hit-call score of the fitted dose curve at least 0.9, where 1 is the maximum; inconclusive = response in the unintended direction; inactive = score below 0.9.

Test [1] has as its target Myc proto-oncogene protein (Homo sapiens) (UniProt P01106). Nature of the test: ATG_Myc_CIS: Attagene CIS-FACTORIAL HepG2 Assay for human Myelocytomatosis (Myc) Proto-Oncogene Transcription Factor (AID 2282990; active = hit-call score of the fitted dose curve at least 0.9, where 1 is the maximum; inactive = score below 0.9). Conditions: HepG2, Attagene cis-reporter transcription factor activity; actives raise or lower the signal. The method, boiled down: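 Fluorescence intensity of reporter-specific cDNA fragments, separated by capillary electrophoresis, gives the signal. Transfected HepG2 cells carrying cis-promoter reporter constructs are incubated with compound for 24 h; DMSO serves as baseline.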

The nature of test [2]: ATG_NF_kB_CIS: Attagene CIS-FACTORIAL HepG2 Assay for human Nuclear Factor Kappa B (NF-kB) (AID 2282991; active = hit-call score of the fitted dose curve at least 0.9, where 1 is the maximum; inactive = score below 0.9). As to conditions: HepG2 Attagene cis-factorial NF-kB reporter mRNA; actives raise or lower the signal. The method in brief: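 After 24 h compound incubation, transfected HepG2 cells yield total RNA; reporter cDNA is PCR-amplified, end-labelled with 6-FAM, HpaI-digested and analysed on a genetic analyser. Endogenous factor activity, DMSO-referenced bidirectional fit.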

Test [3] can be described thus: ATG_NRF2_ARE_CIS: Attagene CIS-FACTORIAL HepG2 Assay for human Nuclear Factor Erythroid 2 Related Factor 2 (NFR2) response to Antioxidant Response Elements (ARE) (AID 2282992; active = hit-call score of the fitted dose curve at least 0.9, where 1 is the maximum; inactive = score below 0.9;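 for AC50: reporter mRNA level measured by RT-PCR and capillary electrophoresis fluorescence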). As to conditions: HepG2 Attagene ARE/NRF2 reporter, transcription factor activity; actives raise or lower the signal. The method in brief:
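Transient MRTU transfection of HepG2; 24 h compound exposure; TriZol RNA, RT with oligo(dT), PCR, 6-FAM primer extension, HpaI cut, CE. Bidirectional fit vs DMSO.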

The nature of test [4]: ATG_Oct_MLP_CIS: Attagene CIS-FACTORIAL HepG2 Assay for human Octamer-Binding Transcription Factor (Oct) (AID 2282993; active = hit-call score of the fitted dose curve at least 0.9, where 1 is the maximum; inactive = score below 0.9). As to conditions: HepG2 Attagene cis-factorial Oct reporter, mRNA; actives raise or lower the signal. The method in brief:
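Multiplexed cis-reporter assay in human liver HepG2 cells, 24 h incubation. Reporter RNA amplified and labelled, then resolved by capillary electrophoresis; DMSO serves as negative control and baseline.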

The target of test [5] is Cellular tumor antigen p53 (Homo sapiens) (UniProt P04637). Nature of the test: ATG_p53_CIS: Attagene CIS-FACTORIAL HepG2 Assay for human p53 Transcription Factor (AID 2282994; active = hit-call score of the fitted dose curve at least 0.9, where 1 is the maximum; inactive = score below 0.9). As to conditions: HepG2 p53 cis-element reporter, Attagene mRNA; actives raise or lower the signal. The method in brief: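 HepG2, transient MRTU transfection (cis promoter elements, endogenous TFs); 24 h dosing; RNA isolation, RT-PCR, 6-FAM primer extension, HpaI digest, CE fluorescence; bidirectional fit vs DMSO.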
Sequence of Cellular tumor antigen p53 (Homo sapiens) (P04637 whole entry, looked up): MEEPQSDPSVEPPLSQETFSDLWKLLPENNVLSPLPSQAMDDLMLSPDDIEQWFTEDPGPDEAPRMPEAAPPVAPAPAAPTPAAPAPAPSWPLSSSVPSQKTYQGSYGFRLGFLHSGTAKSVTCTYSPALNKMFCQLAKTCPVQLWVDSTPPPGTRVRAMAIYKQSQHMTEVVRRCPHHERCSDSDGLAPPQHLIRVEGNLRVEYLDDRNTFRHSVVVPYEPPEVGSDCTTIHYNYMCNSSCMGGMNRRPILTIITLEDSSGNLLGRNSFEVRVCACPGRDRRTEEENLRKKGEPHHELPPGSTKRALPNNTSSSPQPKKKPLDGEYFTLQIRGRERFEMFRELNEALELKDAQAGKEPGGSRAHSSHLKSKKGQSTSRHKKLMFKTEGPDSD

In test [6] the target is human Peroxisome Proliferator-activated Receptor delta (PPARd), PPARD (gene 5467) (UniProt Q03181). Nature of the test: ATG_PPARd_TRANS: Attagene TRANS-FACTORIAL HepG2 Assay for human Peroxisome Proliferator-activated Receptor delta (PPARd) (AID 2283002). The method in brief: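 Fluorescence from capillary electrophoresis of labelled RT-PCR reporter fragments gives the signal; DMSO sets baseline. Cells: HepG2 transiently carrying GAL4-UAS reporter units plus chimeric nuclear receptor-Gal4 proteins, exposed to chemicals for 24 h.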
Sequence of human Peroxisome Proliferator-activated Receptor delta (PPARd), PPARD (gene 5467) (Q03181 whole entry, looked up, the tested form may be a part): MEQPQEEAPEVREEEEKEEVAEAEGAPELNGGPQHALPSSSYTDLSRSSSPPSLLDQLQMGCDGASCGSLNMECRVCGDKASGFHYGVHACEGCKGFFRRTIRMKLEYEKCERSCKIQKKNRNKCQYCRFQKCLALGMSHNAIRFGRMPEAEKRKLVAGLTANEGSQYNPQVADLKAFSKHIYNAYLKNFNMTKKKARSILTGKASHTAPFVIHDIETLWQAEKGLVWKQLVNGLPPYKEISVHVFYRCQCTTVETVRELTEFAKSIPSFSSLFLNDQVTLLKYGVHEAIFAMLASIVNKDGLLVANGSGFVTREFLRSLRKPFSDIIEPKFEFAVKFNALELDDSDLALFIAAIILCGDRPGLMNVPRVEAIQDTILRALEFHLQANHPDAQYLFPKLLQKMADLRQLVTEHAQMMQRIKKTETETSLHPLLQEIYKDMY

Test [7] has as its target Retinoic acid receptor alpha (Homo sapiens) (UniProt P10276). Nature of the test: ATG_RARa_TRANS: Attagene TRANS-FACTORIAL HepG2 Assay for human Retinoic Acid Receptor alpha (RARa) (AID 2283005). The method in brief: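 HepG2 transiently transfected with multiplex GAL4-UAS reporter units including a human RARa–GAL4 chimera; 24 h compound exposure. Reporter mRNA quantified by RT-PCR, 6-FAM labeling and capillary electrophoresis; gain of signal versus DMSO.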

In test [8] the target is Peroxisome proliferator-activated receptor gamma (Homo sapiens) (UniProt P37231). Nature of the test: ATG_PPARg_TRANS: Attagene TRANS-FACTORIAL HepG2 Assay for human Peroxisome Proliferator-activated Receptor-gamma (PPARg) (AID 2283007). The method, boiled down: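 Liver-derived HepG2 cells expressing an exogenous NR-Gal4 chimera alongside GAL4-UAS reporter genes; 24 h exposure. Fluorescence of reporter RT-PCR products, separated by capillary electrophoresis, gives mRNA induction relative to DMSO.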
Sequence of Peroxisome proliferator-activated receptor gamma (Homo sapiens) (P37231 whole entry, looked up, the tested form may be a part): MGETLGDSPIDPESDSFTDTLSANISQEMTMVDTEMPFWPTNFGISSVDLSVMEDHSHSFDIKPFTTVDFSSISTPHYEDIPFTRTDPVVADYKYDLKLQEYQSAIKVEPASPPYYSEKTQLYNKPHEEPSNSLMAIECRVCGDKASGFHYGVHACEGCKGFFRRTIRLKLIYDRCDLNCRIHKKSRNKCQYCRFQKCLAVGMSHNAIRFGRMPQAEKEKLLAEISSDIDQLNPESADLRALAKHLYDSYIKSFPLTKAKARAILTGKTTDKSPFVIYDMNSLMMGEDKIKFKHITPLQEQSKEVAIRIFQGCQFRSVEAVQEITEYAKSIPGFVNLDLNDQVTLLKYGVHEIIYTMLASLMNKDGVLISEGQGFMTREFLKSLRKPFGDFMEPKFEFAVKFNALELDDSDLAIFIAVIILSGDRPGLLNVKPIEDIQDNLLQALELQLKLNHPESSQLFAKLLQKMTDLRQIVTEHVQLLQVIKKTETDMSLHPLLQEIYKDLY

Test [9] has as its target Nuclear receptor subfamily 1 group I member 2 (Homo sapiens) (UniProt O75469). Nature of the test: ATG_PXR_TRANS: Attagene TRANS-FACTORIAL HepG2 Assay for human Pregnane X Receptor (PXR) (AID 2283008). The method in brief: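 Read-out is fluorescence of labelled reporter cDNA fragments separated by capillary electrophoresis after RT-PCR and HpaI digestion. Source: HepG2 cells carrying PXR-GAL4/UAS reporter constructs, treated 24 h; activity fitted upward relative to DMSO.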

Test [10] has as its target human RAR-related Orphan Receptor beta (RORb), RORB (gene 6096) (UniProt Q92753). Nature of the test: ATG_RORb_TRANS: Attagene TRANS-FACTORIAL HepG2 Assay for human RAR-related Orphan Receptor beta (RORb) (AID 2283010). The method, boiled down: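 HepG2 cells transiently transfected with GAL4-UAS reporter units expressing chimeric NR-Gal4 protein; reporter mRNA measured 24 h after dosing by RT-PCR, 6-FAM labelling and capillary electrophoresis. Gain-of-signal fitted relative to DMSO baseline.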

Test [11] deals with human RAR-related Orphan Receptor gamma (RORg), RORC (gene 6097) (UniProt P51449). Nature of the test: ATG_RORg_TRANS: Attagene TRANS-FACTORIAL HepG2 Assay for human RAR-related Orphan Receptor gamma (RORg) (AID 2283011). The method in brief:
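Readout: reporter transcript induction (RT-PCR, fluorescent primer extension, capillary electrophoresis) after 24 h compound exposure of transiently transfected HepG2 cells carrying a RORg-Gal4 chimera and GAL4-UAS reporters; DMSO served as baseline, with increasing signal fitted.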

The target in test [12] is human Retinoic Acid Receptor beta (RARb), RARB (gene 5915) (UniProt P10826). Nature of the test: ATG_RARb_TRANS: Attagene TRANS-FACTORIAL HepG2 Assay for human Retinoic Acid Receptor beta (AID 2283004). The method in brief: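 HepG2 cells transiently transfected with multiplexed GAL4-UAS reporter units expressing chimeric NR–Gal4 fusions; 24 h compound exposure. Reporter mRNA quantified by RT-PCR, 6-FAM labelling, HpaI digestion and capillary electrophoresis; gain-of-signal fitted against DMSO baseline.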

In test [13] the target is human Retinoic Acid Receptor gamma (RARg), RARG (gene 5916) (UniProt P13631). Nature of the test: ATG_RARg_TRANS: Attagene TRANS-FACTORIAL HepG2 Assay for human Retinoic Acid Receptor gamma (RARg) (AID 2283009). The method in brief:
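HepG2 transiently transfected with GAL4-UAS reporter units and chimeric NR-Gal4 constructs; 24 h compound exposure. Reporter mRNA quantified by RT-PCR, FAM labeling, HpaI digestion and capillary electrophoresis; gain-of-signal versus DMSO.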

The target of test [14] is human Peroxisome Proliferator-activated Receptor alpha (PPARa), PPARA (gene 5465) (UniProt Q07869). Nature of the test: ATG_PPARa_TRANS: Attagene TRANS-FACTORIAL HepG2 Assay for human Peroxisome Proliferator-activated Receptor alpha (PPARa) (AID 2283001). The method, boiled down: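 HepG2 cells transiently transfected with multiplexed GAL4-UAS reporters driven by exogenous chimeric NR-Gal4 proteins; reporter mRNA measured after 24 h dosing. Read-out by RT-PCR, 6-FAM labelling, HpaI digestion and capillary electrophoresis; gain of signal versus DMSO.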
Sequence of human Peroxisome Proliferator-activated Receptor alpha (PPARa), PPARA (gene 5465) (Q07869 whole entry, looked up, the tested form may be a part): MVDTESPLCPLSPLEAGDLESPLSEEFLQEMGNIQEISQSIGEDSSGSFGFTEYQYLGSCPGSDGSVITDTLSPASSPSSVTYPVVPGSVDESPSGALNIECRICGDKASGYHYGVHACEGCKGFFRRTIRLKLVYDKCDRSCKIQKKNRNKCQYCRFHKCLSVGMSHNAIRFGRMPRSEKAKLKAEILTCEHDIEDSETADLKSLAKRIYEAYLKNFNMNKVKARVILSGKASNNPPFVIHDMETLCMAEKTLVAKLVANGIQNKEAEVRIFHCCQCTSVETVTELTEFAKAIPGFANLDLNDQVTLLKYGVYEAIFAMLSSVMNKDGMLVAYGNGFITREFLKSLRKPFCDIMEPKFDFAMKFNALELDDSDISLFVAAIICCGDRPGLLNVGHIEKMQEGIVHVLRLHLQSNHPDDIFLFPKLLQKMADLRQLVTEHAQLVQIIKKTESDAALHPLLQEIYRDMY

Sequence of human Retinoic Acid Receptor gamma (RARg), RARG (gene 5916) (P13631 whole entry, looked up, the tested form may be a part): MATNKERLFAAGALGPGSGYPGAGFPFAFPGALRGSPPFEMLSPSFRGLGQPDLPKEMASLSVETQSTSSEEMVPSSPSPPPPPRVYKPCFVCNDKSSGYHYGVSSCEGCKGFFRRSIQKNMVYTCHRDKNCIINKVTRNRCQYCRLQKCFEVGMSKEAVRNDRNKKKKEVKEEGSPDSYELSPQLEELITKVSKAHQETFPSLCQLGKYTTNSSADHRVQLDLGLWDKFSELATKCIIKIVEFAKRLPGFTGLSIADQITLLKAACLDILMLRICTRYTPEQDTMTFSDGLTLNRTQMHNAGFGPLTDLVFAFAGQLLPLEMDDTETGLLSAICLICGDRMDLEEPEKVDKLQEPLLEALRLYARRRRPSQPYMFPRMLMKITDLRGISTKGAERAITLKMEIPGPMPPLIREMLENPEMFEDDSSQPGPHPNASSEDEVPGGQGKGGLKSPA
Sequence of Nuclear receptor subfamily 1 group I member 2 (Homo sapiens) (O75469 whole entry, looked up, the tested form may be a part): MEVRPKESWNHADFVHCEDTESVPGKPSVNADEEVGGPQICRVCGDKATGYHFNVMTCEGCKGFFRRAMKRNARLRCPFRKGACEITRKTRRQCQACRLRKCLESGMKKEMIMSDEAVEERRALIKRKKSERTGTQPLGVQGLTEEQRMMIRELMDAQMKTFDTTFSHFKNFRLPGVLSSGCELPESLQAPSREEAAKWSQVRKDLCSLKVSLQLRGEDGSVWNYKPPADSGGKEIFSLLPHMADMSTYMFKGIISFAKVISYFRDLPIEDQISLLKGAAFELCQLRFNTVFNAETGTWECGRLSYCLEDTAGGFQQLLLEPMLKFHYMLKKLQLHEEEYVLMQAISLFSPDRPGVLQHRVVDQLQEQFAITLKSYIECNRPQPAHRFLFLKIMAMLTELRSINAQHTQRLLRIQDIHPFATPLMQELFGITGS
Sequence of Myc proto-oncogene protein (Homo sapiens) (P01106 whole entry, looked up, the tested form may be a part): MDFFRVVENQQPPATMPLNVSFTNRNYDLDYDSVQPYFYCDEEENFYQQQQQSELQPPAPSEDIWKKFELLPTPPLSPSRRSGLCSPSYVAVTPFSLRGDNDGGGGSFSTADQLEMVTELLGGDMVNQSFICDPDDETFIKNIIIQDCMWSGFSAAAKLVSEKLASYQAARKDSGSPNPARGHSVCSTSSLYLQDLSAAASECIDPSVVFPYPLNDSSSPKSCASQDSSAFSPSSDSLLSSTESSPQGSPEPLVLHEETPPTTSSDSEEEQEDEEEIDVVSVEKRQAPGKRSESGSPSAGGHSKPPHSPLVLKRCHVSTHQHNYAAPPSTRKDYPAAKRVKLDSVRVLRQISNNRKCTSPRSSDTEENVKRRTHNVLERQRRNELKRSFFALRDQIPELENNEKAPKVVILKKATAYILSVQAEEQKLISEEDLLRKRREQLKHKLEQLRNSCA
Sequence of human RAR-related Orphan Receptor gamma (RORg), RORC (gene 6097) (P51449 whole entry, looked up, the tested form may be a part): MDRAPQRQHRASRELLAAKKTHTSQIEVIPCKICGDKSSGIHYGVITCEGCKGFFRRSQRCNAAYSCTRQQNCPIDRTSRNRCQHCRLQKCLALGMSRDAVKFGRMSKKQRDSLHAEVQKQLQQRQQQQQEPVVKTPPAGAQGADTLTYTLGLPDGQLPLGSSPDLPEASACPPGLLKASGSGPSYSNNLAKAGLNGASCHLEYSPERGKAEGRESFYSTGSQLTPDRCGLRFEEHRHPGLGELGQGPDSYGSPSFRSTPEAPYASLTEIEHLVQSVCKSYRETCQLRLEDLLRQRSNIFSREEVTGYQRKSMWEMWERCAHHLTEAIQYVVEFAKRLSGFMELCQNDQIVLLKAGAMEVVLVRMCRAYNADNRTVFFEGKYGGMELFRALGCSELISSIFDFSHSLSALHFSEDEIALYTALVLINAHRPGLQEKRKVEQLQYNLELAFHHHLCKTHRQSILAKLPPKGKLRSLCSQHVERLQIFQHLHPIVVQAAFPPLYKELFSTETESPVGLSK
Sequence of human RAR-related Orphan Receptor beta (RORb), RORB (gene 6096) (Q92753 whole entry, looked up, the tested form may be a part): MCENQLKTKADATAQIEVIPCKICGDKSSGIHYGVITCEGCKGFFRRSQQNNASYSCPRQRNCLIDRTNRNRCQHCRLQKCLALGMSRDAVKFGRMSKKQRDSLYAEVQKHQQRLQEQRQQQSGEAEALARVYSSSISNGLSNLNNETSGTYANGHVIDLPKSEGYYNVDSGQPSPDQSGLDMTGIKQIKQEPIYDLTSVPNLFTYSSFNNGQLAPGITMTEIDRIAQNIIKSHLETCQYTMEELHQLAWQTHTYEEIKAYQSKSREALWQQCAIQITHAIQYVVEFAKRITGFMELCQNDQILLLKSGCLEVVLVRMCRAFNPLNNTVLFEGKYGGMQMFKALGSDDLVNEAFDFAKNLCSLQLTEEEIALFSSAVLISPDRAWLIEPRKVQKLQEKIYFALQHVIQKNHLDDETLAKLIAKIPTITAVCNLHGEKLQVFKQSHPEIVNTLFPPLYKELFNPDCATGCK
Sequence of Retinoic acid receptor alpha (Homo sapiens) (P10276 whole entry, looked up, the tested form may be a part): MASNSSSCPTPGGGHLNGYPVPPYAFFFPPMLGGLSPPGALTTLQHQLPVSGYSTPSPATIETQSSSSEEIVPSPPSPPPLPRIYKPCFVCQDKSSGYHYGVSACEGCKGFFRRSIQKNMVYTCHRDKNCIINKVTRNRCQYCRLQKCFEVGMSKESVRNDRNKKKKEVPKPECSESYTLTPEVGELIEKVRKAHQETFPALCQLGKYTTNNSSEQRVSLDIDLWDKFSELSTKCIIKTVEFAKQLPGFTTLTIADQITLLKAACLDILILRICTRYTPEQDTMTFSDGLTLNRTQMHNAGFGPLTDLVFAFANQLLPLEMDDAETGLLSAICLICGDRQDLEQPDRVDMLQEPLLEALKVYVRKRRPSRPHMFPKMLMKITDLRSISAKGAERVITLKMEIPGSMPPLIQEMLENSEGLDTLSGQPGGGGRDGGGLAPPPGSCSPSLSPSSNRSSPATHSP

As to `Cc1ccc(C2OC[C@@H]3OC(c4ccc(C)cc4)O[C@H]([C@H](O)CO)[C@@H]3O2)cc1` (stereo partly drawn), the outcome in test [1], in [2], in test [4], in [5], in test [6] and in test [7] was inactive. For the same compound, the compound was classed as inactive in test [8], in [9], in [10] and in [11]. Moreover, the AC50 in test [3] was 100 µM (active).
Consider `CC(C)(C)c1n[nH]c(=O)n(N)c1=O`, for which the compound was called inactive in test [1], in test [2], in test [3], in test [5], in test [12] and in [9]. Further, the call in [13] and in test [11] was inactive.
On to `CCN(Cc1cccc(S(=O)(=O)O)c1)c1ccc(C(=C2C=CC(=[N+](CC)Cc3cccc(S(=O)(=O)[O-])c3)C=C2)c2ccccc2)cc1`, for which the outcome in test [1], in test [4], in test [5], in test [6], in test [9] and in test [10] was inactive. Further, the AC50 is 112 µM (active) in [3] and 31.1 µM (active) in test [8].
For the compound `CC(CC=O)CCCC(C)(C)O` (stereo not drawn), the compound was called inactive in test [1], in test [2], in test [3], in test [4], in test [14] and in test [6]. For the same compound, the compound was called inactive in test [8], in test [9] and in test [10].
On to `C=C[Si](C)(C)O[Si](C)(C)C=C`, for which the compound was classed as inactive in [1], in test [4], in test [5], in [12], in [7] and in test [13]. Further, the result in test [10] and in [11] was inactive.
Consider `CC1(C)O[C@@H]2C[C@H]3[C@@H]4C[C@H](F)C5=CC(=O)CC[C@]5(C)[C@H]4[C@@H](O)C[C@]3(C)[C@]2(C(=O)CO)O1`, for which the result in test [1], in [3], in [4], in [5] and in test [6] was inactive. Moreover, the AC50 in test [9] was 27 µM (active).
Take `ON(Cc1ccccc1)Cc1ccccc1`: the compound was called inactive in test [1], in test [2], in test [3], in test [5], in test [6] and in [13]. In addition, in test [9], the AC50 was 17.2 µM (active).
Consider `NNC(=O)c1cccc(C(=O)NN)c1`, for which the result in test [1], in [3], in [4], in [5], in test [9] and in test [13] was inactive.
As to `Clc1nc2ccccc2s1`, the call in [1], in test [2], in test [3], in test [5], in test [14] and in test [7] was inactive. Besides, the compound was called inactive in test [8], in test [9], in test [13], in test [10] and in test [11].
For the compound `CCOC(=O)CC(C(C)=O)C(C)=O`, the outcome in test [1], in test [2], in test [3], in [4], in test [5] and in test [14] was inactive. In addition, the call in test [7], in test [9] and in [10] was inactive.

For the origin of these results see PubChem BioAssay (EPA / NIEHS).
